The text below walks through data of ChEMBL document CHEMBL1961873, “Compounds: GSK PKIS; Assays: Nanosyn kinase panel” (2012).

One may read the inhibition as the drop in the measured response relative to a control, in per cent.

In assay [1] the target is T1, 3-phosphoinositide-dependent protein kinase 1 (Homo sapiens) (UniProt O15530).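 Also: values are mean inhibition of PDK1.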
T1 sequence (whole entry): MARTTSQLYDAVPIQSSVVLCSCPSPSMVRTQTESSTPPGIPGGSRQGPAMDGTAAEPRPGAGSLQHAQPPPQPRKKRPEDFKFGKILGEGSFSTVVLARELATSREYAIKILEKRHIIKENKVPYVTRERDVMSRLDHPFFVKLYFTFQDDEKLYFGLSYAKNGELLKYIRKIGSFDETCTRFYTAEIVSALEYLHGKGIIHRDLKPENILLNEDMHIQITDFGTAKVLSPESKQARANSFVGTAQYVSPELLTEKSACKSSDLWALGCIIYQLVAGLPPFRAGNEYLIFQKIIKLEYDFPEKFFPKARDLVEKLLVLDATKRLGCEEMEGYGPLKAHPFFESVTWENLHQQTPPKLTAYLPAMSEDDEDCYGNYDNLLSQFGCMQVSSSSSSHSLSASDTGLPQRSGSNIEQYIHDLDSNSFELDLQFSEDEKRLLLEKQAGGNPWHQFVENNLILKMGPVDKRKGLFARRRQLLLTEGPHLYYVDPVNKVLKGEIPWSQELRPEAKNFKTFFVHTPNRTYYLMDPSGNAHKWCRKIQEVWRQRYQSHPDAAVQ
As to conditions: at 0.1 µM.

The target in assay [2] is cAMP-dependent protein kinase catalytic subunit alpha (Homo sapiens) (UniProt P17612). As to conditions: at 0.1 µM.
The target is the same in assay [3]. Particulars: at 1 µM.
In assay [4] the target is Protein kinase C alpha type (Homo sapiens) (UniProt P17252). As to conditions: at 0.1 µM.
Assay [5] has the same target. As to conditions: at 1 µM.
Assay [6] deals with Protein kinase C beta type (Homo sapiens) (UniProt P05771). Particulars: at 0.1 µM.
Assay [7] has the same target. Particulars: at 1 µM.
Assay [8] has as its target Protein kinase C eta type (Homo sapiens) (UniProt P24723). Particulars: at 0.1 µM.
The target is the same in assay [9]. Particulars: at 1 µM.
Assay [10] deals with Protein kinase C gamma type (Homo sapiens) (UniProt P05129). As to conditions: at 0.1 µM.
Assay [11] has the same target. Particulars: at 1 µM.
The target of assay [12] is T2, Protein kinase C iota type (Homo sapiens) (UniProt P41743).
T2 sequence (whole entry): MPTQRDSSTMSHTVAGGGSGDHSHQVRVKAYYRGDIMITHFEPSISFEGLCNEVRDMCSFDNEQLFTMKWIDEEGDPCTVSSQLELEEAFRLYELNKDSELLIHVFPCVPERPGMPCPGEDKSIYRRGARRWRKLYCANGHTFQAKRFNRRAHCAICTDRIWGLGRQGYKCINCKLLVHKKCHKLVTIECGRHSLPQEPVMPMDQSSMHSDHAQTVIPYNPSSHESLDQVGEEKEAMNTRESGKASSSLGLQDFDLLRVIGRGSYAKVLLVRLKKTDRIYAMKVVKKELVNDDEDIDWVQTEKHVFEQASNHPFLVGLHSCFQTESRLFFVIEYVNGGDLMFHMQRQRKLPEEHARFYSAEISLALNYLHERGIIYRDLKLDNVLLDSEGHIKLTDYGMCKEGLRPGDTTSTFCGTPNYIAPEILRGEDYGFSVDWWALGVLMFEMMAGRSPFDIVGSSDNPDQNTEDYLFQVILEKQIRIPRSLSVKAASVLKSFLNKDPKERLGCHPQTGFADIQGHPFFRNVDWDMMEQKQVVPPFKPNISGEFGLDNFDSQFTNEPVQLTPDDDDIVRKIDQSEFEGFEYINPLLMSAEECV
Particulars: at 0.1 µM.

The target of assay [13] is T2, Protein kinase C iota type (Homo sapiens). As to conditions: at 1 µM.
In assay [14] the target is Protein kinase C theta type (Homo sapiens) (UniProt Q04759). As to conditions: at 0.1 µM.
For assay [15] the target is unchanged. Particulars: at 1 µM.
Assay [16] concerns the target Protein kinase C beta type (Homo sapiens) (UniProt P05771). Particulars: at 0.1 µM. The source holds these as a separate data set.
Assay [17] has the same target. Particulars: at 1 µM. This is another data set of the same source.
In assay [18] the target is T3, Serine/threonine-protein kinase D1 (Homo sapiens) (UniProt Q15139).
T3 sequence (whole entry): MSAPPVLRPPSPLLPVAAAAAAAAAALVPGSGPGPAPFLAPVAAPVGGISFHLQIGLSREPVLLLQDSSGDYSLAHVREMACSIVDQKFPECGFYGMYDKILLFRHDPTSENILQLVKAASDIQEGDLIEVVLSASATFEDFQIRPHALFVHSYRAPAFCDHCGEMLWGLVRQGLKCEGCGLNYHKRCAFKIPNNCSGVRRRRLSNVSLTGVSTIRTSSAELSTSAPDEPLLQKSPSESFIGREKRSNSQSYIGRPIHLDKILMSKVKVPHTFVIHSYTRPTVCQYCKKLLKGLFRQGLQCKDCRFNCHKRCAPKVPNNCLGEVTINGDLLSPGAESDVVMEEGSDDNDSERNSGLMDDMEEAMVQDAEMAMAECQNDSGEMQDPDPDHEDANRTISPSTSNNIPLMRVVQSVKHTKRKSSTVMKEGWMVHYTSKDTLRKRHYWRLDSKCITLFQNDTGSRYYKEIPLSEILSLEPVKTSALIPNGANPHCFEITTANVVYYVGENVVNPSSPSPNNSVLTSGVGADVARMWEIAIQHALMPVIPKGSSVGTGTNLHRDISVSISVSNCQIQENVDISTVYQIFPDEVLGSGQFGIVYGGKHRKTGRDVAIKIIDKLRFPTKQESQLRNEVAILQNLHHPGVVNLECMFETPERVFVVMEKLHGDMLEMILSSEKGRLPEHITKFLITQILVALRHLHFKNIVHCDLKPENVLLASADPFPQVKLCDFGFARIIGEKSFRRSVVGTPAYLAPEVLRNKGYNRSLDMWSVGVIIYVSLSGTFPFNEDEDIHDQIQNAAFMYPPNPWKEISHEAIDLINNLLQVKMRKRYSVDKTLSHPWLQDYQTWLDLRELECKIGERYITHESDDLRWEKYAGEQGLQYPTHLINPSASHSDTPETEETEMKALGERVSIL
Particulars: at 0.1 µM.

The target in assay [19] is T3, Serine/threonine-protein kinase D1 (Homo sapiens). As to conditions: at 1 µM.
Assay [20] addresses T4, Serine/threonine-protein kinase D2 (Homo sapiens) (UniProt Q9BZL6).
T4 sequence (whole entry): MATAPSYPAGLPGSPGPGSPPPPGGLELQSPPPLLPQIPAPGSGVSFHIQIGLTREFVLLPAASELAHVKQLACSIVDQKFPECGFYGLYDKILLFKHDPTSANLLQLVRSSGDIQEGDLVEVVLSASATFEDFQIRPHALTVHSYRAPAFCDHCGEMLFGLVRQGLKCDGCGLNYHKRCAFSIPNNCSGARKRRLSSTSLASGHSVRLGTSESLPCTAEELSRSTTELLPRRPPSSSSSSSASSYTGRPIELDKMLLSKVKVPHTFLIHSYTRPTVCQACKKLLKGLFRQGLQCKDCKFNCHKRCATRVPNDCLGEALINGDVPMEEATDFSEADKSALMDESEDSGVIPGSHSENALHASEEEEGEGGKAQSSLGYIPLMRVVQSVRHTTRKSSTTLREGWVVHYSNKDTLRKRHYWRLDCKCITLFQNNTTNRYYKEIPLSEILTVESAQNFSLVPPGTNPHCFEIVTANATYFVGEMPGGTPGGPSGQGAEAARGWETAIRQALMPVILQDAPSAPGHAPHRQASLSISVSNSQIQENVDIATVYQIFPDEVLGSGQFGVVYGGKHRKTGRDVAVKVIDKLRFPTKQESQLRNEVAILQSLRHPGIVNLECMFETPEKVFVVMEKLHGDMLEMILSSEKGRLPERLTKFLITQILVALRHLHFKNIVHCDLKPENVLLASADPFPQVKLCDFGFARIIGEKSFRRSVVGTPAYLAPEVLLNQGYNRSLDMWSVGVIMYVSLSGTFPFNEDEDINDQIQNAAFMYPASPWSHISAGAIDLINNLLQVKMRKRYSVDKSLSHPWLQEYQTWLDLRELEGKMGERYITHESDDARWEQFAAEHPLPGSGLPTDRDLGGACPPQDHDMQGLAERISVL
As to conditions: at 0.1 µM.

Protein kinase C eta type (Homo sapiens), sequence (P24723 whole entry): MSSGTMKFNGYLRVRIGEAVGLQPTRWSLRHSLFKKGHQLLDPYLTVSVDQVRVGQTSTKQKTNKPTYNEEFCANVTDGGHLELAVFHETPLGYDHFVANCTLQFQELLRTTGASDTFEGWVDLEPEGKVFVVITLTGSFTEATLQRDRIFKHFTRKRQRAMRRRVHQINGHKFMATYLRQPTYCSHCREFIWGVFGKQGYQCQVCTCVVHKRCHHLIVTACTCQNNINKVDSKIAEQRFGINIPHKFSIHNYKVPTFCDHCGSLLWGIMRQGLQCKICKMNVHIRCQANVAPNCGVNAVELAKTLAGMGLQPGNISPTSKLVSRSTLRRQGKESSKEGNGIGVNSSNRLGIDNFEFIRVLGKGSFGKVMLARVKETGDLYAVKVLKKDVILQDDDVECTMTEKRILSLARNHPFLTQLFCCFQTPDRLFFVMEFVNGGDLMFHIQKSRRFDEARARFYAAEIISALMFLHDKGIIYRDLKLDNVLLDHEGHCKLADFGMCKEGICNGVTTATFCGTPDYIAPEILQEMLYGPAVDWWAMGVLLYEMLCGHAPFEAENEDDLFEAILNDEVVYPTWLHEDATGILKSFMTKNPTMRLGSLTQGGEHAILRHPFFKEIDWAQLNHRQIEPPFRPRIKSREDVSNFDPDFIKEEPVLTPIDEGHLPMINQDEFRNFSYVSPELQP
Protein kinase C beta type (Homo sapiens), sequence (P05771 2-671 limits assumed): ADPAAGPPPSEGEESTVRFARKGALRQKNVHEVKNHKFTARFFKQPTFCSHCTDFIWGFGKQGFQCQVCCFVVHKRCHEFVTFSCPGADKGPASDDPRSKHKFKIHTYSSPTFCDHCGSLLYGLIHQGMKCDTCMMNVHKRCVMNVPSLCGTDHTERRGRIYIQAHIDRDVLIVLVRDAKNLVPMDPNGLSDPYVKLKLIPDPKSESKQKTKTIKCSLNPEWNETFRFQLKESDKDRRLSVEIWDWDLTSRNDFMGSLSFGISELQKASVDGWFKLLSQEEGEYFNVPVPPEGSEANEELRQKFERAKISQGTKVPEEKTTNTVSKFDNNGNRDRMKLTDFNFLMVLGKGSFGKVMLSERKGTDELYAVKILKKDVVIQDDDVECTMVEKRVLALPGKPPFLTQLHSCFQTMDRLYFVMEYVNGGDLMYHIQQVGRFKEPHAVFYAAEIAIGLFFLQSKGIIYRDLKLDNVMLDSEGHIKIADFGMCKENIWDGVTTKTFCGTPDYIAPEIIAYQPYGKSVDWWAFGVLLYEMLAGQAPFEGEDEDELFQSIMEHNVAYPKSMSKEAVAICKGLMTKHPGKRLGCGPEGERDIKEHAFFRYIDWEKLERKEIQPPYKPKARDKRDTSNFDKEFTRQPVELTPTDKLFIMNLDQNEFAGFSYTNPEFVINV
Protein kinase C theta type (Homo sapiens), sequence (Q04759 whole entry, looked up): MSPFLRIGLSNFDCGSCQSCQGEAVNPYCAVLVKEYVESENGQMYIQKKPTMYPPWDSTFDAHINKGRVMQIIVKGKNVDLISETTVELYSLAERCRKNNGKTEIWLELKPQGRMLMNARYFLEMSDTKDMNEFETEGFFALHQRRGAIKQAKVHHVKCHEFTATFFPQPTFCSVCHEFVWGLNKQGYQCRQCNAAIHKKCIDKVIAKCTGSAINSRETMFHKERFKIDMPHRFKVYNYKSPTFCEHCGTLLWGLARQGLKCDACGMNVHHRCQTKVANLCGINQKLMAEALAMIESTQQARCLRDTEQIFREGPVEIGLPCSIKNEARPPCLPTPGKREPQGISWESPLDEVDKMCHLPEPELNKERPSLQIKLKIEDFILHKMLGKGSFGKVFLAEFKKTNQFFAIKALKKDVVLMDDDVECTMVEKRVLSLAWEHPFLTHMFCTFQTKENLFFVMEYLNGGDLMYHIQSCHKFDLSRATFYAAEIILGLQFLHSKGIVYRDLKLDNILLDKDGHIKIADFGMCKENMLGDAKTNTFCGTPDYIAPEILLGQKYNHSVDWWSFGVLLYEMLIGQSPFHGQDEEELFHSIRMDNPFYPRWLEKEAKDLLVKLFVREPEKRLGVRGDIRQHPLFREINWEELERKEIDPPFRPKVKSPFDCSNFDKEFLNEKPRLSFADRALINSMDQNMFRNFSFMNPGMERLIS

With `CCN1CCC(CC(=O)Nc2n[nH]c3nnc(-c4cccc(F)c4F)cc23)CC1`, the inhibition in assay [1] turned out to be 1.89%; in [2], 1.6%; in [3] it was 3.23%; in [4] it was 0.66%; in assay [5], 1.58%; in assay [6], 2.14%. The inhibition in assay [7] is 0.03%; in [8], 1.63%; in [9], 3.3%; in assay [10], 3.44%; in assay [11], 1.09%; in [12] it was 0.63%. The inhibition turned out to be 1.36% in assay [13]; 0.68% in assay [14]; 1.31% in assay [15]; 0.16% in [16]; 0.85% in [17]; 0.72% in [18]. The figures for the inhibition in assay [19] and in [20] were 1.85% and 2.45%, respectively.
Regarding `c1ccc(COc2ccc(Nc3ncnc4ccc(-c5ccco5)cc34)cc2)cc1`, the inhibition in [1] was 0.07%; in assay [2], 1.25%; in assay [3], 1.55%; in [4] it was -0.04%; in assay [5], 0.05%; in assay [6], -0.86%. In addition, the inhibition was -0.3% in assay [7]; 0.37% in assay [8]; 0.45% in [9]; 0.73% in [10]; 0.84% in [11]; -1.29% in assay [12]. The inhibition in assay [13] is -0.86%; in assay [14] it was -2.6%; in assay [15], -0.62%; in [16] it was 0.49%; in [17] it was 0.58%; in assay [18], 1.25%. Also, the inhibition in assay [19] stood at 0.71%; in assay [20], 3.12%.
`CS(=O)(=O)CCNCc1ccc(-c2ccc3ncnc(Nc4ccc(OCc5ccccc5)c(C(F)(F)F)c4)c3c2)o1`: the inhibition in assay [1] was -0.19%; in [2], 1.37%; in assay [3], 1.5%; in assay [4], 0.59%; in [5], 0.28%; in [6], 0.21%. For the same compound, the inhibition turned out to be 1.23% in assay [7]; 4.55% in [8]; 5.11% in assay [9]; 2.66% in assay [10]; 0.29% in [11]; 1.93% in [12]. Also, the inhibition came to 2.76% in assay [13]; 1.99% in [14]; 1.95% in assay [15]; 1.11% in assay [16]; 1.5% in assay [17]; 3.89% in assay [18]. The inhibition came out at 5.55% in [19] and 3.28% in [20].
In the case of `c1ccc(-c2nc3n(c2-c2ccc4c(c2)OCO4)CCC3)nc1`, the inhibition in assay [1] is 0.98%; in assay [2], 1.49%; in assay [3], 5.08%; in [4], 0.9%; in [5] it was 1.8%; in assay [6], 3.53%. For the same compound, the inhibition in assay [7] came to 5.04%; in [8], 1.35%; in assay [9], 1.85%; in assay [10], 0%; in [11] it was 2.8%; in assay [12] it was 2.19%. Further, the inhibition was 3.9% in [13]; 1.78% in assay [14]; 3.83% in [15]; 1.96% in assay [16]; 4.57% in assay [17]; 1.92% in assay [18]. For the same compound, the inhibition in assay [19] is 5.43%; in assay [20], 1.94%.
